The campaign covered roughly 5,500 compounds. About 2,000 (36%) were called active. Another 18% or so got no clear call; they are omitted. Rule as the data show it: active = normalized growth mostly below about 0.91 (no sharp cut-off); inconclusive = no clear call, values can overlap the other calls; inactive = mostly above about 0.92. The list shows a part of the results.
Assay: chemical genetic growth profiling, strain panel (AID 1159580);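 also: tested at 20 µM; growth read once vehicle control cultures reached saturation at 30 °C; 1 = growth at the plate median or of vehicle wells; lower values mean less growth of the strain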
Settings: S. cerevisiae deletion strains, growth OD
[1] = locus YAL021C, strain ccr4, stronger effect = lower value
[2] = locus YAL026C, strain drs2, stronger effect = lower value
[3] = locus YAL030W, strain snc1, stronger effect = lower value
[4] = locus YBL061C, strain skt5, stronger effect = lower value
[5] = locus YBR009C, strain hhf1, stronger effect = lower value
[6] = locus YBR023C, strain chs3, stronger effect = lower value
[7] = locus YBR171W, strain sec66, stronger effect = lower value
[8] = locus YBR231C, strain swc5, stronger effect = lower value
[9] = locus YBR279W, strain paf1, stronger effect = lower value
[10] = locus YCL011C, strain gbp2, stronger effect = lower value
[11] = locus YCL016C, strain dcc1, stronger effect = lower value
[12] = locus YCL061C, strain MRC1, stronger effect = lower value
[13] = locus YCL069W, strain vba3, stronger effect = lower value
[14] = locus YCR088W, strain abp1, stronger effect = lower value
[15] = locus YDL005C, strain med2, stronger effect = lower value
[16] = locus YDL040C, strain nat1, stronger effect = lower value
[17] = locus YDR001C, strain nth1, stronger effect = lower value
[18] = locus YDR069C, strain doa4, stronger effect = lower value
[19] = locus YDR137W, strain rgp1, stronger effect = lower value
[20] = locus YDR159W, strain sac3, stronger effect = lower value
[21] = locus YDR297W, strain sur2, stronger effect = lower value
[22] = locus YDR334W, strain swr1, stronger effect = lower value
[23] = locus YDR335W, strain msn5, stronger effect = lower value
[24] = locus YDR392W, strain spt3, stronger effect = lower value
[25] = locus YEL003W, strain gim4, stronger effect = lower value
[26] = locus YEL037C, strain rad23, stronger effect = lower value
[27] = locus YEL061C, strain CIN8 (second series), stronger effect = lower value
[28] = locus YER015W, strain faa2, stronger effect = lower value
[29] = locus YER016W, strain bim1, stronger effect = lower value
[30] = locus YER111C, strain swi4, stronger effect = lower value
[31] = locus YER155C, strain BEM2 (second series), stronger effect = lower value
[32] = locus YFR010W, strain ubp6, stronger effect = lower value
[33] = locus YGL167C, strain pmr1, stronger effect = lower value
[34] = locus YGL173C, strain kem1, stronger effect = lower value
[35] = locus YGL227W, strain vid30, stronger effect = lower value
[36] = locus YGL240W, strain doc1, stronger effect = lower value
[37] = locus YGL253W, strain hxk2, stronger effect = lower value
[38] = locus YHR013C, strain ard1, stronger effect = lower value
[39] = locus YHR027C, strain rpn1, stronger effect = lower value
[40] = locus YHR030C, strain SLT2, stronger effect = lower value
[41] = locus YHR079C, strain IRE1, stronger effect = lower value
[42] = locus YHR142W, strain chs7, stronger effect = lower value
[43] = locus YJL092W, strain hpr5, stronger effect = lower value
[44] = locus YJL095W, strain BCK1 (second series), stronger effect = lower value
[45] = locus YJL095W, strain BCK1, stronger effect = lower value
[46] = locus YJL115W, strain asf1, stronger effect = lower value
[47] = locus YJL129C, strain trk1, stronger effect = lower value
[48] = locus YJL154C, strain vps35, stronger effect = lower value
[49] = locus YJL164C, strain tpk1, stronger effect = lower value
[50] = locus YJL166W, strain qcr8, stronger effect = lower value
[51] = locus YJL187C, strain SWE1, stronger effect = lower value
[52] = locus YJR066W, strain TOR1, stronger effect = lower value
[53] = locus YKL160W, strain elf1, stronger effect = lower value
[54] = locus YKR026C, strain gcn3, stronger effect = lower value
[55] = locus YKR091W, strain srl3, stronger effect = lower value
[56] = locus YLL001W, strain dnm1, stronger effect = lower value
[57] = locus YLL026W, stronger effect = lower value
[58] = locus YLL041C, strain sdh2, stronger effect = lower value
[59] = locus YLR027C, strain aat2, stronger effect = lower value
[60] = locus YLR113W, strain HOG1, stronger effect = lower value
[61] = locus YLR221C, strain rsa3, stronger effect = lower value
[62] = locus YLR258W, strain gsy2, stronger effect = lower value
[63] = locus YLR262C, strain YPT6 (second series), stronger effect = lower value
[64] = locus YLR320W, strain mms22, stronger effect = lower value
[65] = locus YLR342W, strain FKS1, stronger effect = lower value
[66] = locus YLR357W, strain rsc2, stronger effect = lower value
[67] = locus YLR370C, strain arc18, stronger effect = lower value
[68] = locus YLR384C, strain iki3, stronger effect = lower value
[69] = locus YML120C, strain ndi1, stronger effect = lower value
[70] = locus YMR058W, strain fet3, stronger effect = lower value
[71] = locus YMR125W, strain sto1, stronger effect = lower value
[72] = locus YMR129W, stronger effect = lower value
[73] = locus YMR205C, strain PFK2, stronger effect = lower value
[74] = locus YMR231W, strain pep5, stronger effect = lower value
[75] = locus YNL071W, strain lat1, stronger effect = lower value
[76] = locus YNL183C, strain NPR1, stronger effect = lower value
[77] = locus YNL209W, strain ssb2, stronger effect = lower value
[78] = locus YNL248C, strain rpa49, stronger effect = lower value
[79] = locus YNL322C, strain KRE1 (second series), stronger effect = lower value
[80] = locus YNR049C, strain mso1, stronger effect = lower value
[81] = locus YOR001W, strain rrp6, stronger effect = lower value
[82] = locus YOR070C, strain gyp1, stronger effect = lower value
[83] = locus YOR080W, strain dia2, stronger effect = lower value
[84] = locus YOR083W, strain WHI5, stronger effect = lower value
[85] = locus YOR106W, strain vam3, stronger effect = lower value
[86] = locus YOR231W, strain MKK1, stronger effect = lower value
[87] = locus YOR265W, strain rbl2, stronger effect = lower value
[88] = locus YOR270C, strain vph1, stronger effect = lower value
[89] = locus YOR290C, strain snf2, stronger effect = lower value
[90] = locus YPL051W, strain arl3, stronger effect = lower value
[91] = locus YPL078C, strain atp4, stronger effect = lower value
[92] = locus YPL106C, strain sse1, stronger effect = lower value
[93] = locus YPL240C, strain hsp82, stronger effect = lower value
[94] = locus YPL256C, strain CLN2, stronger effect = lower value

Measured: normalized growth

NC(=O)C(c1ccccc1)(c1ccccc1)C1CCN(CCc2ccc3c(c2)CCO3)C1 (stereo not given)
inactive: [1] 1.01 | [2] 1.02 | [3] 1.03 | [4] 1.01 | [5] 1.04 | [6] 1.02 | [7] 1.04 | [8] 0.976 | [9] 1.02 | [10] 1.03 | [11] 1.03 | [12] 1.02 | [13] 1.02 | [14] 1.02 | [15] 1.02 | [16] 1.03 | [17] 1.02 | [18] 1.04 | [19] 1.1 | [20] 1.03 | locus YDR195W, strain ref2 1.04 | [21] 1.02 | [22] 1.03 | [23] 1.01 | [24] 0.996 | [25] 1.03 | [26] 1.02 | [27] 1.01 | [28] 1.02 | [29] 1.04 | [30] 1.02 | [31] 1.04 | [32] 1.02 | [33] 1.02 | [34] 1.02 | [35] 1.01 | [36] 1.01 | [37] 1.02 | [38] 1.01 | [39] 1.03 | [40] 1.05 | [41] 1.05 | [42] 1 | [43] 1.01 | [44] 1.03 | [45] 0.986 | [46] 1.02 | [47] 0.999 | [48] 1.03 | [49] 1.04 | [50] 1.03 | [51] 1.02 | [52] 0.997 | [53] 1.02 | [54] 1.02 | [55] 1.02 | [56] 1.03 | [57] 1.02 | [58] 1.03 | [59] 1.03 | [60] 1.01 | [61] 1.02 | [62] 1.04 | [63] 1.08 | [64] 1.01 | [65] 1.02 | [66] 0.966 | [67] 1.01 | [68] 1.03 | [69] 1.01 | [70] 1.02 | [71] 1.01 | [72] 1.02 | [73] 1.03 | [74] 1.02 | [75] 1.01 | [76] 0.997 | [77] 1.02 | [78] 1.03 | [79] 1.04 | [80] 1.02 | [81] 1.03 | [82] 1.03 | [83] 1.01 | [84] 1 | [85] 1.01 | [86] 1.04 | [87] 1.05 | [88] 1.02 | [89] 1.08 | [90] 1.04 | [91] 1.01 | [92] 1.05 | [93] 1.03 | [94] 1.06

Nc1c(S(=O)(=O)O)cc(Nc2ccc(Nc3nc(Cl)nc(Nc4ccc(S(=O)(=O)O)cc4)n3)c(S(=O)(=O)O)c2)c2c1C(=O)c1ccccc1C2=O
inactive: locus YAL013W, strain DEP1, stronger effect = lower value 0.977 | locus YAL040C, strain CLN3, stronger effect = lower value 1.09 | locus YCL061C, strain MRC1 (second series), stronger effect = lower value 1.01 | locus YDR150W, strain NUM1, stronger effect = lower value 1.03 | locus YDR363W, strain ESC2, stronger effect = lower value 1.01 | locus YER002W, strain NOP16, stronger effect = lower value 1.03 | locus YGR078C, strain PAC10, stronger effect = lower value 1.04 | locus YMR307W, strain GAS1, stronger effect = lower value 1.05 | locus YNL128W, strain TEP1, stronger effect = lower value 1.03 | locus YNL175C, strain NOP13, stronger effect = lower value 1.03 | locus YNL197C, strain WHI3, stronger effect = lower value 1.04 | locus YNL224C, strain SQS1, stronger effect = lower value 1.04 | locus YNL322C, strain KRE1, stronger effect = lower value 1.01 | locus YOR083W, strain WHI5 (second series), stronger effect = lower value 1.04 | locus YPL241C, strain CIN2, stronger effect = lower value 1.02

CC(=O)O[C@H]1[C@@H]2[C@@H](OC(=O)Cc3ccccc3)[C@@H](C)C[C@]2(OC(C)=O)C(=O)/C(C)=C/[C@H]2[C@H](CC[C@@]13CO3)C2(C)C
active: [75] 0.914
inactive: [1] 0.975 | [2] 0.985 | [3] 0.986 | [4] 0.984 | [5] 1 | [6] 0.982 | [7] 0.976 | [8] 0.988 | [9] 0.983 | [10] 0.979 | [11] 0.989 | [12] 0.992 | [13] 0.991 | [14] 0.992 | [15] 0.976 | [16] 0.978 | [17] 0.985 | [18] 0.98 | [19] 0.85 | [20] 0.977 | locus YDR195W, strain ref2 1.01 | [21] 0.97 | [22] 0.934 | [23] 0.978 | [24] 0.84 | [25] 0.981 | [26] 0.987 | [27] 0.984 | [28] 0.989 | [29] 0.979 | [30] 0.992 | [31] 0.984 | [32] 0.977 | [33] 0.97 | [34] 0.958 | [35] 0.99 | [36] 0.99 | [37] 0.974 | [38] 0.926 | [39] 0.983 | [40] 0.988 | [41] 0.981 | [42] 0.958 | [43] 0.97 | [44] 0.977 | [45] 0.989 | [46] 0.969 | [47] 0.941 | [48] 0.993 | [49] 0.982 | [50] 0.981 | [51] 0.988 | [52] 0.963 | [53] 0.972 | [54] 0.982 | [55] 0.985 | [56] 0.98 | [57] 0.98 | [58] 0.97 | [59] 0.975 | [60] 0.966 | [61] 0.975 | [62] 0.986 | [63] 0.878 | [64] 0.971 | [65] 0.966 | [66] 1.03 | [67] 0.987 | [68] 0.983 | [69] 0.967 | [70] 0.98 | [71] 1 | [72] 0.989 | [73] 0.984 | [74] 0.993 | [76] 0.909 | [77] 0.989 | [78] 0.98 | [79] 0.981 | [80] 0.978 | [81] 0.955 | [82] 0.985 | [83] 0.974 | [84] 0.972 | [85] 0.951 | [86] 0.961 | [87] 0.983 | [88] 0.815 | [89] 0.929 | [90] 0.958 | [91] 0.978 | [92] 1 | [93] 0.966 | [94] 0.967
